IL-2 act: IL-2 activation | AID 652025 | actives 0.065% (n = 360,000) | IL-2 activation reporter assay, cell-based qHTS; stimulated with anti-CD3/CD4/CD28 beads; in transgenic mouse T cells | activation, % (series mostly up to about 46 µM); in the data active = activation above about 50%; inconclusive = mostly about 30% to 49%; also: 0% is about no effect
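EGFP and DsRed fluorescence is measured by plate cytometry in unstimulated transgenic mouse T cells exposed to compound for 60 minutes, then stimulated 18 hours at 37 degrees C with anti-CD3/anti-CD4 beads plus anti-CD28.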
Nrf2 inh: Nrf2 pathway inhibition | A549 ARE-Fluc reporter, luciferase luminescence, 18-24 h | Potency, µM (top dose mostly 46 µM), for the others: top-dose activity change, negative = inhibition, most hits filed as inhibitors | actives 2.1% (n = 360,000); also: potency is read from the fitted curve at half-maximal effect; % is scaled to controls: 0 for no effect and ±100 for the full control effect; nearly all actives have a fitted effect of over 60% in size
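Concentration-response testing used A549 ARE_Fluc cells at 5000 cells/well. Following an 18-24 h compound incubation, viability was read by fluorescence (Ex 405/Em 525) and luciferase output by luminescence.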
A549 viability: counter-screen for Nrf2 inhibitors: cytotoxicity in A549 cells | A549 ARE-Fluc cells, CellTiter-Fluor viability, 18-24 h | actives 0.16% (n = 390,000) | Potency, µM (highest dose often 46 µM), inactives show top-dose activity change, negative = cytotoxicity, actives largely listed as inhibitors; also: potency is read from the fitted curve at half-maximal effect; % is scaled to controls: 0 for no effect and ±100 for the full control effect
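A549 ARE_Fluc cells in 5% FBS OPTI-MEM were exposed to compounds in concentration-response for 18-24 h at 37 deg C. Viability was read by CellTiter-Fluor fluorescence (Ex 405/Em 525) after 30 min, before the luciferase read.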
Nrf2 ARE act: Nrf2 pathway activation. AID 624171. AREc32 ARE-luciferase reporter (MCF7-derived line), luminescence, 24 h. Potency, µM (doses to about 46.1 µM), inactives show top-dose activation, usual class: activators. actives 0.31% (n = 410,000); also: potency is read from the fitted curve at half-maximal effect; % of control where 0% means no effect; nearly all actives have a fitted effect of over 65% in size
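AREc32_Fluc, 1000 cells/well, OPTI-MEM + 5% FBS, o/n 37 deg C 5% CO2; 23 nL cpd by pin tool, 24 hr; Steady-Glo 30 min RT, luminescence.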
* = called active by the depositor; ? = inconclusive; nt = no result shown. Only some compounds are listed: those with a hit (about 2.3% of all), similar ones and a draw of the others. Unless noted, calls follow the shape of the dose curve; as a rule, active = well fitted curve in the direction sought with a large enough effect; inconclusive = small, poorly fitted or top-dose-only effect, or another doubt; inactive = no such curve, though single readings can be large; an effect the other way counts as inactive or inconclusive.

SMILES	IL-2 act	Nrf2 inh	A549 viability	Nrf2 ARE act
CC(=O)OC1CCC2(C)C(CCC3C4CC(N5CC5)C(C(C)=O)C4(C)CC(=O)C32)C1 (configuration not stated)	0.6	8.2%	14.6µM*	16.4%
CC[C@@H](C)[C@H](C(CC(=O)N1CCCC1[C@@H](OC)[C@H](C)C(=O)N[C@H](Cc1ccccc1)c1nccs1)OC)N(C)C(=O)[C@H](NC(=O)[C@@H](C(C)C)N(C)C)C(C)C (some centres not stated)	-5.2	?	?	0.6%
CC1(C)c2[nH]c3ccccc3c2C[C@H]2C(=O)N(Cc3ccccc3F)C(=O)N21	-0.1	23.1µM*	?	2.3%
CC(C)NS(=O)(=O)c1ccc2c(c1)oc(=O)n2C	-3.1	9.1%	?	-0.1%
CC=CC(C)=CC(C)C(=O)CC(O)CC1CC(=O)NC(=O)C1 (configuration not stated)	-3.5	nt	nt	-2.4%
CCOC(=O)c1ccccc1OC(=O)NNc1ccccc1	-0.2	?	1.6%	-0.2%
O=C(Cc1coc2cc3c(cc12)CCC3)OCC(=O)N1CCCC1=O	-0.6	?	2.5%	-1.7%
CC(C)c1oc(=O)cc2c1[C@@H](O)[C@H]1OC(=O)[C@@]3(C)CC[C@@H](O)[C@@]2(C)C13 (some centres not stated)	-0.2	18.4µM*	?	-3.2%
CCn1cc2nc(SCc3cccc(C(F)(F)F)c3)n(Cc3ccc(OC)cc3)c(=O)c2n1	nt	23.1µM*	-20.5%	3.5%
CSc1cccc(NC(=O)C2CCN(C(=O)c3cnn(-c4ccccc4)c3-n3cccc3)CC2)c1	nt	23.1µM*	-22.2%	7.0%
Cc1ccc(C(=O)Nc2c(C(=O)Nc3ccc(C)c(C)c3)sc3nc(C)cc(C)c23)cc1	nt	?	-11.5%	7.7%
CCCCCCC(=O)N/N=C/c1c(O)n(CCCC)c(=S)[nH]c1=O	-5.8	20.6µM*	-16.0%	0.1%
CCCC1=Nc2cc(C(=O)NCCc3ccc(OCC)cc3)ccc2Sc2ccccc21	nt	?	-5.9%	-0.1%
Cc1ccc(NC(=O)C2CCCN(C(=O)c3cnn(-c4ccccc4)c3-n3cccc3)C2)cc1 (configuration not stated)	nt	13µM*	-6.1%	0.6%
CCCOc1ccc(C(=O)Nc2ccc(-c3cc4ccccc4oc3=O)c(C)c2)cc1	nt	5.8µM*	-6.7%	6.9%
CN1CC[C@@]2(C)c3cc(O)ccc3N(C)[C@@H]12	-0.5	-3.5%	23.1µM*	-1.8%
COC(=O)C1=C(c2cccc(OCc3ccccc3)c2)C[C@@H]2CC[C@H]1N2C(=O)NCc1ccc(Cl)cc1	-3.7	23.1µM*	-13.1%	-1.1%
Cc1[nH]c2ccccc2c1P(=S)(c1ccccc1)c1ccccc1	nt	-9.7%	-0.5%	nt
O=C(COc1ccc(Cl)cc1)N1CCN(Cc2ccc([N+](=O)[O-])cc2)CC1	-2.9	?	-21.3%	6.0%
CCN(CC)CCOC(=O)c1ccc(NC(=O)CCn2c(=O)oc3ccccc32)cc1	nt	2.2%	?	0.3%
Cc1sc2ncnc(N3CCN(S(=O)(=O)c4ccc(Br)cc4)CC3)c2c1C	-4.1	11.6µM*	-7.2%	0.2%
CCCCC(=O)Nc1c(C(=O)N2CCN(c3ccccc3F)CC2)oc2ccccc12	nt	?	-7.9%	-0.1%
O=C(Oc1ccc2ccc(OC(=O)N3CCCCCC3)cc2c1)N1CCCCCC1	-1.9	?	-6.0%	2.2%
COc1ccc(NC(=O)CCOc2cc(C)ccc2C)cc1S(=O)(=O)N1CCCCC1	-1.1	?	-27.6%	2.4%
O=C(Nc1ccc2nc(SCC(=O)N3CCCc4ccccc43)sc2c1)c1cccc(F)c1	nt	?	-1.7%	0.8%
SMILES	IL-2 act	Nrf2 inh	A549 viability	Nrf2 ARE act
COC(=O)C1=C(c2ccc(OCc3ccccc3)cc2)C[C@@H]2CC[C@H]1N2C(=O)NCc1cccc(OC)c1	-4.5	23.1µM*	-12.0%	-0.5%
CCOc1ccc(Nc2c(S(=O)(=O)c3ccc(C)cc3)cnc3ccccc23)cc1	nt	23.1µM*	-14.0%	0.8%
COC(=O)c1ccc(CSc2nc3c(cnn3-c3ccc(C)cc3)c(=O)[nH]2)o1	-0.4	23.1µM*	-1.3%	0.2%
CCn1cc(C(=O)NCCc2ccc(OC)c(OC)c2)c(=O)c2cc(S(=O)(=O)N(C)C3CCCCC3)ccc21	nt	?	-19.2%	0.2%
CCC1CN2CCc3cc(OC)c(OC)cc3C2CC1CC1NCCc2c1[nH]c1ccc(O)cc21 (configuration not stated)	-3.0	0.517µM*	1.16µM*	-1.7%
C/C(=C\c1ccc(N(C)C)cc1)[N+](=O)[O-]	-5.0	23.1µM*	?	?
COc1ccc(OCC(=O)N2CCN(Cc3nc4cc([N+](=O)[O-])ccc4n3C)CC2)cc1	-2.5	23.1µM*	-19.9%	5.7%
Cc1cccc(N(CC(=O)NCCSc2ccc(Cl)cc2)S(=O)(=O)c2ccccc2)c1C	nt	?	-11.3%	-0.3%
COc1cc(NC(=O)CCn2c(=O)oc3ccccc32)cc(OC)c1OC	-0.3	3.1%	?	-0.2%
Cc1cc(-c2nc3ncccc3o2)ccc1NC(=O)c1ccccc1Br	nt	?	-24.5%	0.2%
O=C(CCCc1nc(-c2ccc(Cl)cc2)no1)NCC1CCCO1 (configuration not stated)	-4.5	13µM*	-5.5%	0.3%
Nc1nonc1-n1nnc(C(=O)N/N=C/c2ccc3c(c2)OCO3)c1CSc1ccccc1	-0.9	?	-7.8%	0.3%
O=C1C(=O)c2cccc3cccc1c23	2.0	11.1%	0.9%	0.1%
O=C(NCc1ccc(Cl)cc1)C1CCCN(C(=O)c2cnn(-c3ccc(F)cc3)c2-n2cccc2)C1 (configuration not stated)	nt	?	-10.7%	1.2%
C[C@]12CC[C@H](O)CC1=CCC1C2CC[C@@]2(C)C1C[C@@H]1CC(=O)O[C@@H]12 (some centres not stated)	-0.3	18.4µM*	3.1%	0.4%
Cn1nc(-c2ccccc2)nc2c(=O)n(C)c(=O)nc1-2	nt	2.59µM*	3.66µM*	nt
CCCCn1c(O)c(/C=N/N2CCOCC2)c(=O)[nH]c1=S	-0.7	?	-6.1%	0.0%
COc1ccccc1OCCNC(=O)c1cc(=O)[nH]c2ccccc12	-0.2	?	-15.6%	-1.1%
CN(CCc1ccccn1)Cc1ccc(Cl)cc1	0.4	?	?	0.3%
O=C(C1CCN(S(=O)(=O)c2ccc(Br)s2)CC1)N1CCN(c2ccc(F)cc2)CC1	nt	?	-7.2%	-0.8%
O=C(NC1CCCCC1)c1ccc(CSc2nc3ccncc3n2Cc2ccc(F)cc2)cc1	nt	?	-6.4%	-0.4%
CN1CCN(c2ccc([N+](=O)[O-])c3no[n+]([O-])c23)CC1	-7.9	?	23.1µM*	-3.0%
CCCCC(=O)N/N=C/c1c(O)n(CC)c(=S)[nH]c1=O	-0.2	-7.1%	-2.9%	-0.1%
Cc1ccc(NS(=O)(=O)c2c(F)cc(F)c(Cl)c2F)cc1S(=O)(=O)N1CCOCC1	1.3	-7.7%	-6.5%	?
CC(C)CCNC(=O)c1c(N)n(Cc2ccc3c(c2)OCO3)c2nc3ccccc3nc12	3.5	20.6µM*	16.4µM*	0.1%

Screening data (PubChem)
